According to PubChem BioAssay AID1159580 (chemical genetic matrix, 2015):
The campaign covered roughly 5,500 compounds. About 2,000 (36%) were called active. Not shown: some 18% with an inconclusive outcome. This is one part of the list. Values without a mark were called inactive. Cut-off read from the data, not from the text of the source: active = normalized growth mostly below about 0.91 (no sharp cut-off); inconclusive = no clear call, values can overlap the other calls; inactive = mostly above about 0.92.

Experiment: chemical genetic growth profiling, strain panel (AID 1159580);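 note: tested at 20 µM; growth read once vehicle control cultures reached saturation at 30 °C; 1 = growth at the plate median or of vehicle wells; lower values mean less growth of the strain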
Conditions: S. cerevisiae deletion strains, growth OD
[1] = locus YAR019C, strain CDC15, active compounds read low
[2] = locus YBL105C, strain PKC1, active compounds read low
[3] = locus YBR135W, strain CKS1, active compounds read low
[4] = locus YBR136W, strain MEC1, active compounds read low
[5] = locus YBR160W, strain CDC28, active compounds read low
[6] = locus YDL017W, strain CDC7, active compounds read low
[7] = locus YDL028C, strain MPS1, active compounds read low
[8] = locus YDL101C, strain DUN1, active compounds read low
[9] = locus YDL108W, strain KIN28, active compounds read low
[10] = locus YDL132W, strain cdc53, active compounds read low
[11] = locus YDL214C, strain PRR2, active compounds read low
[12] = locus YDR052C, strain DBF4, active compounds read low
[13] = locus YDR054C, strain cdc34, active compounds read low
[14] = locus YDR226W, strain ADK1, active compounds read low
[15] = locus YDR477W, strain SNF1, active compounds read low
[16] = locus YER123W, strain YCK3, active compounds read low
[17] = locus YER133W, strain GLC7, active compounds read low
[18] = locus YFL009W, strain cdc4, active compounds read low
[19] = locus YFL029C, strain CAK1, active compounds read low
[20] = locus YFR003C, strain YPI1, active compounds read low
[21] = locus YFR019W, strain FAB1, active compounds read low
[22] = locus YFR028C, strain CDC14, active compounds read low
[23] = locus YGR040W, strain KSS1, active compounds read low
[24] = locus YGR052W, strain FMP48, active compounds read low
[25] = locus YGR092W, strain DBF2, active compounds read low
[26] = locus YHR030C, strain SLT2, active compounds read low
[27] = locus YHR079C, strain IRE1, active compounds read low
[28] = locus YHR082C, strain KSP1, active compounds read low
[29] = locus YHR205W, strain SCH9, active compounds read low
[30] = locus YIL147C, strain SLN1, active compounds read low
[31] = locus YJL095W, strain BCK1, active compounds read low
[32] = locus YJL128C, strain PBS2, active compounds read low
[33] = locus YJL157C, strain FAR1, active compounds read low
[34] = locus YJR016C, strain ILV3, active compounds read low
[35] = locus YJR066W, strain TOR1 (second series), active compounds read low
[36] = locus YJR066W, strain TOR1, active compounds read low
[37] = locus YKL048C, strain ELM1, active compounds read low
[38] = locus YKL067W, strain YNK1, active compounds read low
[39] = locus YKL101W, strain HSL1, active compounds read low
[40] = locus YKL193C, strain SDS22, active compounds read low
[41] = locus YKL203C, strain TOR2, active compounds read low
[42] = locus YLR113W, strain HOG1, active compounds read low
[43] = locus YLR133W, strain CKI1, active compounds read low
[44] = locus YLR403W, strain SFP1, active compounds read low
[45] = locus YML070W, strain DAK1, active compounds read low
[46] = locus YMR001C, strain CDC5, active compounds read low
[47] = locus YMR205C, strain PFK2 (second series), active compounds read low
[48] = locus YMR277W, strain FCP1, active compounds read low
[49] = locus YNL006W, strain LST8, active compounds read low
[50] = locus YNL020C, strain ARK1, active compounds read low
[51] = locus YNL161W, strain CBK1, active compounds read low
[52] = locus YNL183C, strain NPR1, active compounds read low
[53] = locus YNL207W, strain RIO2, active compounds read low
[54] = locus YNL222W, strain SSU72, active compounds read low
[55] = locus YNL307C, strain MCK1 (second series), active compounds read low
[56] = locus YOL078W, strain AVO1, active compounds read low
[57] = locus YOL136C, strain PFK27, active compounds read low
[58] = locus YOR061W, strain CKA2, active compounds read low
[59] = locus YOR119C, strain RIO1, active compounds read low
[60] = locus YOR231W, strain MKK1, active compounds read low
[61] = locus YOR329C, strain SCD5, active compounds read low
[62] = locus YPL031C, strain PHO85, active compounds read low
[63] = locus YPL153C, strain RAD53, active compounds read low
[64] = locus YPL204W, strain HRR25, active compounds read low
[65] = locus YPL209C, strain IPL1, active compounds read low
[66] = locus YPL256C, strain CLN2, active compounds read low
[67] = locus YPR025C, strain CCL1, active compounds read low
[68] = locus YPR106W, strain ISR1, active compounds read low
[69] = locus YPR111W, strain DBF20, active compounds read low
[70] = strain NNK1, active compounds read low
[71] = strain TSCII, active compounds read low

Molecule `Cc1cc(C(=O)Nc2ccc(Cl)cc2)nn1C(C)(C)C` has a normalized growth [1] of 0.985, a normalized growth [2] of 1 and a normalized growth [3] of 0.995. It also gave a normalized growth [4] of 1, a normalized growth [5] of 0.99 and a normalized growth [6] of 0.995. The normalized growth [7] was 1.01, the normalized growth [8] was 0.984 and the normalized growth [9] was 0.993. The normalized growth [10] was 0.989, the normalized growth [11] was 0.967 and the normalized growth [12] was 1. It also gave a normalized growth [13] of 0.984, a normalized growth [14] of 0.987 and a normalized growth [15] of 0.973. The normalized growth [16] was 0.955, the normalized growth [17] was 0.97 and the normalized growth [18] was 0.989. The normalized growth [19] was 0.984, the normalized growth [20] was 1 and the normalized growth [21] was 0.992. The normalized growth [22] was 1, the normalized growth [23] was 0.978 and the normalized growth [24] was 0.958. For the same molecule, the normalized growth [25] was 0.982, the normalized growth [26] was 1.08 and the normalized growth [27] was 0.866. The normalized growth [28] was 1.15, the normalized growth [29] was 0.951 and the normalized growth [30] was 0.998. For the same molecule, the normalized growth [31] was 0.849, the normalized growth [32] was 0.942 and the normalized growth [33] was 0.973. It also gave a normalized growth [34] of 0.984, a normalized growth [35] of 0.962 and a normalized growth [36] of 1.11. The normalized growth [37] was 0.983, the normalized growth [38] was 0.976 and the normalized growth [39] was 0.975. The normalized growth [40] was 0.993, the normalized growth [41] was 1.05 and the normalized growth [42] was 0.801 (active). For the same molecule, the normalized growth [43] was 0.967, the normalized growth [44] was 0.956 and the normalized growth [45] was 0.958. The normalized growth [46] was 1, the normalized growth [47] was 0.966 and the normalized growth [48] was 0.975. The normalized growth [49] was 0.992, the normalized growth [50] was 0.964 and the normalized growth [51] was 0.986. The normalized growth [52] was 0.893, the normalized growth [53] was 0.998 and the normalized growth [54] was 0.992. The normalized growth [55] was 0.977, the normalized growth [56] was 0.985 and the normalized growth [57] was 0.96. The normalized growth [58] was 0.977, the normalized growth [59] was 1.02 and the normalized growth [60] was 0.877. It also gave a normalized growth [61] of 1, a normalized growth [62] of 0.982 and a normalized growth [63] of 0.957. For the same molecule, the normalized growth [64] was 0.962, the normalized growth [65] was 1 and the normalized growth [66] was 0.817 (active). For the same molecule, the normalized growth [67] was 0.999, the normalized growth [68] was 0.979 and the normalized growth [69] was 0.978. The normalized growth [70] was 0.984 and the normalized growth [71] was 0.985.
Molecule `Cc1nn(Cc2cccc(C(=O)Nc3ccc(Cl)cc3)c2)c(C)c1Br` has a normalized growth [1] of 0.99, a normalized growth [2] of 0.976 and a normalized growth [3] of 0.986. The normalized growth [4] was 0.976, the normalized growth [5] was 0.979 and the normalized growth [6] was 0.985. The normalized growth [7] was 0.978, the normalized growth [8] was 0.981 and the normalized growth [9] was 0.979. The normalized growth [10] was 0.976, the normalized growth [11] was 0.96 and the normalized growth [12] was 0.986. The normalized growth [13] was 0.975, the normalized growth [14] was 0.978 and the normalized growth [15] was 0.959. It also gave a normalized growth [16] of 0.946, a normalized growth [17] of 0.953 and a normalized growth [18] of 0.978. It also gave a normalized growth [19] of 0.982, a normalized growth [20] of 0.977 and a normalized growth [21] of 0.977. It also gave a normalized growth [22] of 0.981, a normalized growth [23] of 0.965 and a normalized growth [24] of 1.01. It also gave a normalized growth [25] of 0.987, a normalized growth [26] of 1.1 and a normalized growth [27] of 1.11. It also gave a normalized growth [28] of 1.06, a normalized growth [29] of 1.01 and a normalized growth [30] of 0.978. For the same molecule, the normalized growth [31] was 1, the normalized growth [32] was 0.952 and the normalized growth [33] was 0.968. The normalized growth [34] was 0.985, the normalized growth [35] was 0.978 and the normalized growth [36] was 1.06. The normalized growth [37] was 0.961, the normalized growth [38] was 0.965 and the normalized growth [39] was 0.955. It also gave a normalized growth [40] of 0.975, a normalized growth [41] of 1.04 and a normalized growth [42] of 0.923. For the same molecule, the normalized growth [43] was 0.967, the normalized growth [44] was 0.99 and the normalized growth [45] was 0.954. The normalized growth [46] was 0.979, the normalized growth [47] was 0.965 and the normalized growth [48] was 0.98. It also gave a normalized growth [49] of 0.994, a normalized growth [50] of 0.965 and a normalized growth [51] of 0.987. For the same molecule, the normalized growth [52] was 1.04, the normalized growth [53] was 0.978 and the normalized growth [54] was 0.981. The normalized growth [55] was 1, the normalized growth [56] was 0.973 and the normalized growth [57] was 0.92. It also gave a normalized growth [58] of 0.96, a normalized growth [59] of 1.02 and a normalized growth [60] of 0.968. For the same molecule, the normalized growth [61] was 0.987, the normalized growth [62] was 0.963 and the normalized growth [63] was 0.957. It also gave a normalized growth [64] of 0.935, a normalized growth [65] of 0.981 and a normalized growth [66] of 1. It also gave a normalized growth [67] of 0.974, a normalized growth [68] of 0.982 and a normalized growth [69] of 0.97. It also gave a normalized growth [70] of 0.982 and a normalized growth [71] of 0.981.
